Assay results: PubChem BioAssay AID1159580 (chemical genetic matrix, 2015)
The whole screen tested about 5,500 compounds, of which about 2,000 (36%) were called active. About 18% were inconclusive and are not listed. Cut-off read from the data, not from the text of the source: active = normalized growth mostly below about 0.91 (no sharp cut-off); inconclusive = no clear call, values can overlap the other calls; inactive = mostly above about 0.92. The list shows a part of the results.

Experiment: chemical genetic growth profiling, strain panel (AID 1159580);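 note: tested at 20 µM; growth read once vehicle control cultures reached saturation at 30 °C; 1 = growth at the plate median or of vehicle wells; lower values mean less growth of the strain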
Details: growth OD

Measured: normalized growth

O=C(O)c1cc(=O)c2cc(Cl)ccc2[nH]1
inactive: S. cerevisiae deletion strains, locus YAL013W, strain DEP1, stronger effect = lower value 0.985 | S. cerevisiae deletion strains, locus YBR021W, strain FUR4, stronger effect = lower value 1.03 | S. cerevisiae deletion strains, locus YBR229C, strain ROT2, stronger effect = lower value 1.01 | S. cerevisiae deletion strains, locus YCL029C, strain bik1, stronger effect = lower value 1.01 | S. cerevisiae deletion strains, locus YDL035C, strain GPR1, stronger effect = lower value 1 | S. cerevisiae deletion strains, locus YDL074C, strain BRE1, stronger effect = lower value 0.972 | S. cerevisiae deletion strains, locus YDL101C, strain DUN1, stronger effect = lower value 1 | S. cerevisiae deletion strains, locus YDL134C, strain PPH21, stronger effect = lower value 1 | S. cerevisiae deletion strains, locus YDL185W, strain tfp1, stronger effect = lower value 1 | S. cerevisiae deletion strains, locus YDL192W, strain arf1, stronger effect = lower value 1.01 | S. cerevisiae deletion strains, locus YDR101C, strain arx1, stronger effect = lower value 1.01 | S. cerevisiae deletion strains, locus YDR150W, strain NUM1, stronger effect = lower value 1.01 | S. cerevisiae deletion strains, locus YDR162C, strain NBP2, stronger effect = lower value 0.988 | S. cerevisiae deletion strains, locus YDR318W, strain mcm21, stronger effect = lower value 1.03 | S. cerevisiae deletion strains, locus YDR388W, stronger effect = lower value 1.01 | S. cerevisiae deletion strains, locus YDR502C, strain sam2, stronger effect = lower value 1 | S. cerevisiae deletion strains, locus YEL061C, strain CIN8, stronger effect = lower value 1 | S. cerevisiae deletion strains, locus YER110C, stronger effect = lower value 1 | S. cerevisiae deletion strains, locus YER155C, strain BEM2, stronger effect = lower value 0.995 | S. cerevisiae deletion strains, locus YER167W, strain BCK2, stronger effect = lower value 1.02 | S. cerevisiae deletion strains, locus YGL078C, strain dbp3, stronger effect = lower value 1 | S. cerevisiae deletion strains, locus YGL086W, strain mad1, stronger effect = lower value 1.01 | S. cerevisiae deletion strains, locus YGL248W, strain PDE1, stronger effect = lower value 1.02 | S. cerevisiae deletion strains, locus YGR078C, strain PAC10, stronger effect = lower value 0.995 | S. cerevisiae deletion strains, locus YGR135W, strain pre9, stronger effect = lower value 0.994 | S. cerevisiae deletion strains, locus YGR229C, strain SMI1, stronger effect = lower value 0.972 | S. cerevisiae deletion strains, locus YGR252W, strain gcn5, stronger effect = lower value 1.04 | S. cerevisiae deletion strains, locus YHR030C, strain SLT2, stronger effect = lower value 1 | S. cerevisiae deletion strains, locus YHR079C, strain IRE1 (second series), stronger effect = lower value 1.02 | S. cerevisiae deletion strains, locus YHR094C, strain hxt1, stronger effect = lower value 1.01 | S. cerevisiae deletion strains, locus YHR129C, strain ARP1, stronger effect = lower value 1.02 | S. cerevisiae deletion strains, locus YHR200W, strain rpn10, stronger effect = lower value 1.01 | S. cerevisiae deletion strains, locus YIL066C, strain RNR3, stronger effect = lower value 0.997 | S. cerevisiae deletion strains, locus YIL073C, strain SPO22, stronger effect = lower value 1.08 | S. cerevisiae deletion strains, locus YIL125W, strain kgd1, stronger effect = lower value 1.01 | S. cerevisiae deletion strains, locus YIR030C, strain dcg1, stronger effect = lower value 1.01 | S. cerevisiae deletion strains, locus YJL095W, strain BCK1, stronger effect = lower value 0.994 | S. cerevisiae deletion strains, locus YJL134W, strain LCB3, stronger effect = lower value 1.01 | S. cerevisiae deletion strains, locus YJL168C, strain set2, stronger effect = lower value 1 | S. cerevisiae deletion strains, locus YJL187C, strain SWE1 (second series), stronger effect = lower value 1.01 | S. cerevisiae deletion strains, locus YJR043C, strain POL32, stronger effect = lower value 1.01 | S. cerevisiae deletion strains, locus YJR075W, strain HOC1, stronger effect = lower value 0.983 | S. cerevisiae deletion strains, locus YKL009W, strain mrt4, stronger effect = lower value 1.03 | S. cerevisiae deletion strains, locus YKL068W, stronger effect = lower value 0.996 | S. cerevisiae deletion strains, locus YKL085W, strain MDH1 (second series), stronger effect = lower value 1.02 | S. cerevisiae deletion strains, locus YKL085W, strain MDH1, stronger effect = lower value 1.02 | S. cerevisiae deletion strains, locus YKL190W, strain CNB1, stronger effect = lower value 1 | S. cerevisiae deletion strains, locus YKR001C, strain vps1, stronger effect = lower value 1.01 | S. cerevisiae deletion strains, locus YLR039C, strain RIC1, stronger effect = lower value 1.02 | S. cerevisiae deletion strains, locus YLR058C, strain SHM2, stronger effect = lower value 1.01 | S. cerevisiae deletion strains, locus YLR102C, strain apc9, stronger effect = lower value 1.01 | S. cerevisiae deletion strains, locus YLR262C, strain YPT6, stronger effect = lower value 1.01 | S. cerevisiae deletion strains, locus YLR268W, strain sec22, stronger effect = lower value 1.01 | S. cerevisiae deletion strains, locus YLR330W, strain CHS5, stronger effect = lower value 1 | S. cerevisiae deletion strains, locus YLR342W, strain FKS1 (second series), stronger effect = lower value 1.08 | S. cerevisiae deletion strains, locus YLR371W, strain rom2, stronger effect = lower value 1.02 | S. cerevisiae deletion strains, locus YLR418C, strain cdc73, stronger effect = lower value 0.984 | S. cerevisiae deletion strains, locus YML016C, strain PPZ1, stronger effect = lower value 1 | S. cerevisiae deletion strains, locus YML032C, strain rad52, stronger effect = lower value 1.02 | S. cerevisiae deletion strains, locus YML124C, strain tub3, stronger effect = lower value 1 | S. cerevisiae deletion strains, locus YMR078C, strain ctf18, stronger effect = lower value 1.02 | S. cerevisiae deletion strains, locus YMR223W, strain ubp8, stronger effect = lower value 1.03 | S. cerevisiae deletion strains, locus YMR263W, strain SAP30, stronger effect = lower value 1 | S. cerevisiae deletion strains, locus YMR307W, strain GAS1, stronger effect = lower value 1.03 | S. cerevisiae deletion strains, locus YNL067W, strain RPL9B, stronger effect = lower value 0.994 | S. cerevisiae deletion strains, locus YNL128W, strain TEP1, stronger effect = lower value 0.951 | S. cerevisiae deletion strains, locus YNL153C, strain GIM3, stronger effect = lower value 0.999 | S. cerevisiae deletion strains, locus YNL233W, strain BNI4, stronger effect = lower value 1.01 | S. cerevisiae deletion strains, locus YNL250W, strain rad50, stronger effect = lower value 1.01 | S. cerevisiae deletion strains, locus YNL271C, strain bni1, stronger effect = lower value 1 | S. cerevisiae deletion strains, locus YNL298W, strain CLA4, stronger effect = lower value 1.01 | S. cerevisiae deletion strains, locus YNL307C, strain MCK1, stronger effect = lower value 1.03 | S. cerevisiae deletion strains, locus YNL322C, strain KRE1, stronger effect = lower value 0.998 | S. cerevisiae deletion strains, locus YNR052C, strain pop2, stronger effect = lower value 1.01 | S. cerevisiae deletion strains, locus YOL006C, strain TOP1, stronger effect = lower value 1.03 | S. cerevisiae deletion strains, locus YOL012C, strain htz1 1.31 | S. cerevisiae deletion strains, locus YOL147C, strain pex11, stronger effect = lower value 1.01 | S. cerevisiae deletion strains, locus YOR061W, strain CKA2, stronger effect = lower value 1 | S. cerevisiae deletion strains, locus YOR069W, strain VPS5, stronger effect = lower value 1.01 | S. cerevisiae deletion strains, locus YOR136W, strain idh2, stronger effect = lower value 1.01 | S. cerevisiae deletion strains, locus YOR144C, strain elg1, stronger effect = lower value 1 | S. cerevisiae deletion strains, locus YOR184W, strain ser1, stronger effect = lower value 1.06 | S. cerevisiae deletion strains, locus YOR316C, strain cot1, stronger effect = lower value 1.01 | S. cerevisiae deletion strains, locus YPL055C, strain LGE1, stronger effect = lower value 0.967 | S. cerevisiae deletion strains, locus YPL241C, strain CIN2, stronger effect = lower value 1 | S. cerevisiae deletion strains, locus YPR119W, strain clb2, stronger effect = lower value 1 | S. cerevisiae deletion strains, locus YPR141C, strain kar3, stronger effect = lower value 1.01 | S. cerevisiae deletion strains, locus YPR163C, strain tif3, stronger effect = lower value 1.01 | S. cerevisiae deletion strains, locus YPR167C, strain met16, stronger effect = lower value 1 | S. cerevisiae deletion strains, strain wtn01, stronger effect = lower value 1.01 | S. cerevisiae strains, strain wild type, stronger effect = lower value 0.988
